Experimental findings from PubChem BioAssay (NCATS) are described below.

The structures appear in SMILES notation. Active and inactive are the calls of the source. Entries that show only a call come without a potency. Calls follow the shape of the dose curve; as a rule, active = well fitted inhibition curve with a large enough effect; inconclusive = small, poorly fitted or top-dose-only effect; inactive = flat fitted curve, though single readings scatter.

Sequence of ATP-dependent DNA helicase Q1 (Homo sapiens) (P46063 whole entry, looked up): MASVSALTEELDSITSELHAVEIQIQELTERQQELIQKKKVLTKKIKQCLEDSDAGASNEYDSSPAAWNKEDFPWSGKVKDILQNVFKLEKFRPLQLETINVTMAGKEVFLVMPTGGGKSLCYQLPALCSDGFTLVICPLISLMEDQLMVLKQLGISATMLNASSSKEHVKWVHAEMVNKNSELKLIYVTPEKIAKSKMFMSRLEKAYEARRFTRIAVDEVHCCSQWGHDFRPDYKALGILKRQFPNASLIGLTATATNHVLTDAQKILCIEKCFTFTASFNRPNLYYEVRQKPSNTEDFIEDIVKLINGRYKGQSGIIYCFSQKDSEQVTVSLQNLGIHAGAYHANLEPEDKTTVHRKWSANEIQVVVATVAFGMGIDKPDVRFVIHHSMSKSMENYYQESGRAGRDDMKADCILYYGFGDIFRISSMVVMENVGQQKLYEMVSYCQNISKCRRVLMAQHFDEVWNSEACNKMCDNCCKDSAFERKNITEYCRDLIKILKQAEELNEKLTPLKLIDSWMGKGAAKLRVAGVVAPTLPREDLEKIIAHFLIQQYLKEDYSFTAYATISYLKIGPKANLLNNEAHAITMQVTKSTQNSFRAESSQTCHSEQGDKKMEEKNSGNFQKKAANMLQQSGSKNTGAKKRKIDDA

For this test, the target named is ATP-dependent DNA helicase Q1 (Homo sapiens) (UniProt P46063). The test can be described thus: qHTS Validation Assay for Inhibitors of RecQ-Like Dna Helicase 1 (RECQ1) (AID 2353). As to conditions: recombinant RECQ1 helicase DNA unwinding assay; series mostly up to 25.6 µM. The text has this:
Survival of cells and the faithful propagation of the genome depend on elaborate mechanisms of detecting and repairing DNA damage. Treatment of advanced cancer relies on radiation therapy or chemotherapy, which kill cancer cells by causing extensive DNA damage. It is often found, that cancer cells develop resistance to therapy through enhanced activity of DNA repair functions; this has led to an increased interest in developing drugs that interfere with DNA repair, which could sensitize cancer cells to conventional therapy.
This validation qHTS assay pertains to human RECQ1, which is important in resolving abnormal DNA structures formed during replication or homologous recombination. Shutting down the expression of RECQ1 leads to chromosomal instability and higher radiation sensitivity in cultured cells.
The validation assay was a fluorescence quenching based kinetic qHTS for RECQ1 Helicase DNA unwinding. The activity was measured as ATP-dependent separation of a 20-bp DNA duplex extended by 30-nt single-stranded tails (forked duplex). The forked DNA substrate was tagged with rhodamine fluorophore (carboxytetramethyl rhodamine, TAMRA) and BHQ-2 (Black Hole Quencher 2) dark quencher. Strand separation results in an increase in the fluorescence of TAMRA (excitation 525 nm, emission 598 nm). This substrate construct operates in a red-shifted region where very few compound library members have been noted to fluoresce (PubChem AIDs 593 and 594). An additional feature of the assay is the inclusion of 2.5 ug/ml poly (dIdC), to reduce interference by compounds such as DNA intercalators, a major source of false inhibitors.
Opher Gileadi, Structural Genomics Consortium, University of Oxford
Screening Center PI: Austin, C.P.
Screening Center: NIH Chemical Genomics Center [NCGC]
Three uL of reaction buffer (25 mM Tris-HCl (pH 8.0), 5 mM NaCl, 2 mM MgCl2, 1mM DTT, 0.01% Tween- 20, and 2.5 ug/ml poly(dI-dC), including enzyme (50 nM RECQ1T1), were dispensed into a 1536-well Greiner black assay plate via solenoid-valve based nanoliter dispensers. Compounds (23 nl each in columns 5-48) and control (23 nl each in column 2 as dose-response) were transferred via a Kalypsys pintool equipped with a 1536-pin array. The plates were incubated for 15 min at room temperature, and then 1 ul of substrates (200 nM DNA and 2 mM ATP, final concentrations) was added to start the reaction. The plate was transferred into a ViewLux high-throughput CCD imager where the reaction progress was measured in a discontinuous kinetic mode (two reads spaced 2 hours apart, with intermediate room temperature incubation of the covered assay plate) by using standard red-fluorescence optics (excitation filter 525 nm, emission filter 598 nm). Enzyme-free and vehicle (DMSO) controls were included for signal normalization.
Regarding `C[n+]1cc2c3c(ccc2c2ccc4cc5c(cc4c21)OCO5)OCO3`, the Potency entry is “inactive”.
With `Cc1ccc(=O)n(-c2ccccc2)c1`, the Potency result was “inactive”.
As for `CNCCC(Oc1ccccc1OC)c1ccccc1` (stereo not given), the Potency result is “inactive”.
In the case of `CCN(CC)CCNC(=O)c1cc(S(C)(=O)=O)ccc1OC`, the Potency entry is “inactive”.
The same measure for `CN1CCN(C2=Nc3ccccc3Oc3ccc(Cl)cc32)CC1`: “inactive”.
On to `Cc1ccc(/C(=C\CN2CCCC2)c2ccccn2)cc1`, for which the Potency entry was “inactive”.
As to `CC(C)COCC(CN(Cc1ccccc1)c1ccccc1)N1CCCC1` (stereo not given), the Potency result is “inactive”.
Take `NC(N)=NC(=O)Cc1c(Cl)cccc1Cl`: the Potency entry was “inactive”.
Next, `Cc1ccc(Cl)c(Nc2ccccc2C(=O)O)c1Cl`: “inactive”; `C[N+](C)(C)CCOC(=O)CCC(=O)OCC[N+](C)(C)C`: “inactive”; `C#CCN(C)CCCOc1ccc(Cl)cc1Cl`: “inactive”.
Next, `CN(C)C(=O)Oc1ccc[n+](C)c1`: “inactive”; `O=C(O)CN(CCN(CC(=O)O)CC(=O)O)CCN(CC(=O)O)CC(=O)O`: “inactive”; `C(=C\c1ccccc1)/CN1CCN(C(c2ccccc2)c2ccccc2)CC1`: “inactive”.
For the molecule `Cc1scc2c1N(C(=O)CN1CCN(C)CC1)c1ccccc1NC2=O`, the Potency entry is “inactive”.
The same measure for `COC(=O)[C@@H](N)Cc1ccc(O)c(O)c1`: “inactive”.
Next, `FC(F)(F)c1ccccc1-n1ccnc1`: “inactive”; `CSc1ccc(C(=O)c2[nH]c(=O)[nH]c2C)cc1`: “inactive”; `CCNC(=O)N1CCN(CCCC(c2ccc(F)cc2)c2ccc(F)cc2)CC1`: “inactive”.
Regarding `OCCN1CCN(CCCN2c3ccccc3C=Cc3ccccc32)CC1`, the Potency entry was “inactive”.
As to `CN(C)CC[C@@H](c1ccc(Br)cc1)c1ccccn1`, the Potency entry was “inactive”.
The same measure for `OC(CCN1CCCCC1)(c1ccccc1)C1CCCCC1` (stereo not given): “inactive”; for `C=CCc1ccccc1OCC(O)CNC(C)C` (stereo not given): “inactive”; for `CC(C)NCC(O)c1cc(O)cc(O)c1` (stereo not given): “inactive”.
`CC(C)NNC(=O)c1ccncc1`: the Potency result is “inactive”.
On to `CC1=C(C)C(=O)C(CCCCC#CCCCC#CCO)=C(C)C1=O`, for which the Potency result is “inactive”.
Next, `CC(C(=O)O)c1ccc(CC2CCCC2=O)cc1` (stereo not given): “inactive”.
Next, `COc1cc(C(=O)OCCCN2CCCN(CCCOC(=O)c3cc(OC)c(OC)c(OC)c3)CC2)cc(OC)c1OC`: “inactive”; `C[C@]12C=CC(=O)C=C1CC[C@H]1[C@@H]3C[C@@H](O)[C@](O)(C(=O)CO)[C@@]3(C)C[C@H](O)[C@@]12F`: “inactive”; `CN1CCN(CC(=O)N2c3ccccc3C(=O)Nc3cccnc32)CC1`: “inactive”.
In the case of `COc1cc2c(cc1OC)-c1cc(=Nc3c(C)cc(C)cc3C)n(C)c(=O)n1CC2`, the Potency result was “inactive”.
Next, `NC(=O)N1c2ccccc2C=Cc2ccccc21`: “inactive”; `COCCCC/C(=N\OCCN)c1ccc(C(F)(F)F)cc1`: “inactive”.
Turning to `CC(=O)Oc1cc(C(C)C)c(OCCN(C)C)cc1C`, the Potency entry was “inactive”.
Next, `COCCOC(=O)C1=C(C)NC(C)=C(C(=O)OC(C)C)C1c1cccc([N+](=O)[O-])c1` (stereo not given): “inactive”; `CN(C)CCCN1c2ccccc2Sc2ccccc21`: “inactive”.
The same measure for `c1ccc2c(c1)CCCC2C1=NCCN1` (stereo not given): “inactive”; for `CCCC(C(=O)OCCN(CC)CC)(c1ccccc1)c1ccccc1`: “inactive”; for `CC(=O)OC(C)C[N+](C)(C)C` (stereo not given): “inactive”.
Next, `COc1ccc([C@@H]2Sc3ccccc3N(CCN(C)C)C(=O)[C@@H]2OC(C)=O)cc1`: “inactive”.
